The text below walks through data of PubChem BioAssay AID463173 (ICCB-Longwood Screening Facility, Harvard Medical School, 2010).

In all, about 52,000 compounds went through this assay and about 4,300 (8.3%) were called active. The sample holds actives, similar compounds and a random draw of the others, so the mix is not that of the screen. Unmarked numbers belong to inactive results. Rule as the data show it: active = survival mostly below about 52% (no sharp cut-off); inactive = mostly above about 56%.

This assay relates to DeltatarO mutant. Nature of the assay: growth inhibition of S. aureus wild type versus tarO mutant, primary screen, teichoic acid synthesis inhibitors, RN4220, OD600 (AID 463173). The following applies: OD600, 18 h, hits give low values, screened at 18.75 µg/mL (by protocol).
In the case of `COC(=O)c1c(NC(=O)Nc2ccc(Cl)cc2)sc(C)c1C`, the survival is 74%.

Regarding `CCc1ccc2oc(-c3cccc(NC(=O)COc4ccccc4Cl)c3)nc2c1`, the survival was 57%.

Consider `CCOC(=O)c1c(NC(=O)c2cc(=O)c3c(C)cc(C)cc3o2)sc(C)c1C`, for which the survival is 61%.

As to `COc1ccc(OC)c(-c2cc(C(=O)Nc3ccc(C)c(C)c3)no2)c1`, the survival was -1% (active).

Take `CCc1ccccc1NC(=O)Cn1c(=O)ccc2cc(S(=O)(=O)N3CCC(C)CC3)ccc21`: the survival is 92%. As for `O=C(Nc1ccc2oc(-c3cccnc3)nc2c1)c1ccc(-c2cccc(Cl)c2)o1`, the figure is 50%; as for `Cc1ccc(OCCSc2nc3ccccc3n2CC(=O)N2CCCCC2)c(C)c1`, 51%; as for `COc1ccccc1NC(=O)Cn1c(=O)n(Cc2ccccc2)c(=O)c2sc3ccccc3c21`, 68% (active). With `Fc1ccc(-c2cn3cc(Cc4ccccc4Cl)sc3n2)cc1` the figure was 42% (active); with `Cc1c(Cl)cccc1NC(=O)CN1C(=O)COc2ccc(S(=O)(=O)N3CCOCC3)cc21`, 88%. As for `COc1cccc(/C=C(\C#N)c2nc3ccc(C)cc3[nH]2)c1`, the survival was 46%. Turning to `O=C(Nc1ccccc1Cl)c1sc2cccc(Cl)c2c1Cl`, the survival was 63%. With `CC(C)(C)C1CCc2c(sc(NC(=O)c3ccco3)c2C(=O)Nc2ccccc2Cl)C1` (stereo not drawn) the figure was 135%. As for `CCOc1ccc(NC(=O)Cn2c(=O)n(CC(=O)NCCc3ccccc3)c(=O)c3sccc32)cc1`, the figure is 71%; as for `Cc1ccc(C(=O)N2CCc3cc(CNC(=O)c4ccnn4C)ccc32)cc1`, 91%; as for `Cc1cccc(OCc2nnc(SCC(N)=O)o2)c1`, 91%.

With `O=C(CSc1nc(-c2ccccc2)[nH]c1-c1ccccc1)Nc1ccc2c(c1)OCO2`, the survival is 67%.

On to `Cc1cccc(N2CCN(C(=O)CN3C(=O)CSc4c3c(C)nn4-c3ccccc3)CC2)c1C`, for which the survival was 83%. As for `Cc1cc(C)cc(NC(=O)C2CCCN(S(=O)(=O)c3cccc4nsnc34)C2)c1` (stereo not drawn), the figure is 105%. As for `CCOc1ccccc1Oc1ncnc2c1oc1ccccc12`, the figure is 83%. With `CCC1CCCCN1CCCNC(=O)c1ccc2c(c1)sc1nc(-c3ccc(F)cc3)cn12` (stereo not drawn) the figure was 14% (active); with `Cc1cc(C)cc(NC(=O)Cn2cc(S(=O)(=O)NC(C)(C)C)c(S(=O)(=O)NC(C)(C)C)c2)c1`, 95%. For `CC(C)(C)C(=O)Nc1cccc(C(=O)OCc2cc(=O)n3nc(C4CCCCC4)sc3n2)c1`, the survival was 124%. Regarding `Cc1cc(C)cc(NC(=O)Cn2cc(C(=O)c3cccs3)c3ccccc32)c1`, the survival was 60%. With `CC(=O)N1CCc2cc(Br)cc(S(=O)(=O)CCC(=O)N3CCN(c4ccc(F)cc4)CC3)c21` the figure was 67%; with `Cc1ccc(-n2ncc3c(NCCCn4ccnc4)ncnc32)cc1C`, 84%. With `CCOc1cc(C2c3c(-c4ccc(Br)cc4)n[nH]c3C(=O)N2c2ccc(Cl)cc2)ccc1O` (stereo not drawn) the figure was 35% (active); with `Cc1ccc2c(c1)N(C(=O)Nc1cccc3c1CCCC3)CC(C)O2` (stereo not drawn), 56%.

Consider `COc1ccc(N2CCN(C(=O)c3cc4cc5ccc(Cl)cc5nc4o3)CC2)cc1`, for which the survival was 86%. With `Cc1cccc(NS(=O)(=O)c2ccc3[nH]c(=O)[nH]c3c2)c1C` the figure was 78%; with `COc1ccc(CCNC(=O)C2COc3ccccc3C2)cc1OC` (stereo not drawn), 75%.

`c1csc(-c2nc3ccccn3c2Nc2ccc3c(c2)OCCO3)c1`: the survival is 89%. With `CS(=O)(=O)NCCc1csc2nc(-c3ccccc3)nn12` the figure was -2% (active). Turning to `CCc1cccc(C)c1NC(=O)c1cc(S(=O)(=O)N2CCC3(CC2)OCCO3)ccc1F`, the survival was 116%. In the case of `CCOc1ccc(S(=O)(=O)Nc2ccc(OC)c(Cl)c2)c2cccnc12`, the survival is 70%.

Turning to `Cc1cc(Nc2cccc(F)c2)n2nc(-c3ccco3)nc2n1`, the survival is 89%.

Consider `CCc1nc2ccccc2n2c(-c3ccccc3)c3c(=O)n(C)c(=O)n(C)c3c12`, for which the survival was 75%. With `COc1ccc(CNC(=O)CN(C)S(=O)(=O)c2ccc3[nH]c4c(c3c2)CCCC4)cc1` the figure was 70%. Consider `Cc1ccc(Cn2c(=O)n(CCCCC(=O)NCc3ccccc3Cl)c(=O)c3ccccc32)cc1`, for which the survival is 102%. For `Cc1ccc(Cn2cnc3nc4c(cc3c2=O)CC(C)CC4)cc1` (stereo not drawn), the survival was 20% (active). As for `CC(C)Nc1nc(Cl)nc(NCCO)n1`, the figure is 110%; as for `O=C(Nc1ccc2nc(SCC(=O)N3CCCC3)sc2c1)c1cccc(Cl)c1`, 52%.

With `CC(C)c1ccc(C2N=C(N)Nc3nc4ccccc4n32)cc1` (stereo not drawn), the survival was 101%. As to `COc1cccc(C(=O)NC(c2ccc(Cl)cc2)c2cc(Cl)c3cccnc3c2O)c1` (stereo not drawn), the survival is 89%. With `CC1CCN(c2nc3c(S(=O)(=O)c4ccccc4)nnn3c3ccc(Cl)cc23)CC1` the figure was 69%; with `O=C(Nc1cccc(F)c1)/C(=C\c1cccs1)NC(=O)c1cccs1`, 79%.

As to `Clc1ccc2nc(Nc3ccccc3Cl)nc(-c3ccccc3)c2c1`, the survival was 75%. With `CCNc1nc(NCC)nc(N(C#N)CC)n1` the figure was 62%; with `COC(=O)CSc1ncc2c(n1)-c1ccccc1N(Cc1ccccc1C)S2(=O)=O`, 99%. Take `COc1ccc(Cl)cc1N(C)C(=O)c1ccc2c(=O)n3c(nc2c1)CCCCC3`: the survival is 76%. With `CCc1ccc(C(=O)c2cn(CC(=O)Nc3ccc(C)c(C)c3)c3ccccc3c2=O)cc1` the figure was 108%; with `COc1cccc(C(=O)Nc2c3c(nn2-c2ccc(C)cc2C)CS(=O)(=O)C3)c1OC`, 116%. With `COc1ccc(CNC(=O)CCC2N=C3c4ccccc4N=C(SCc4cccc(F)c4)N3C2=O)cc1` (stereo not drawn) the figure was 117%. With `CCC(O)c1nc2ccccc2n1Cc1cccc(Cl)c1` (stereo not drawn) the figure was 83%.

As for `COc1ccc(C)cc1NC(=O)C(CCSC)NS(=O)(=O)c1ccc2c(c1)oc(=O)n2C` (stereo not drawn), the survival was 95%.

With `CCOc1ccccc1NC(=O)C1CCCN1S(=O)(=O)c1ccc2nc(-c3ccccc3)[nH]c2c1` (stereo not drawn), the survival was 50%. As for `Cc1cc(NS(=O)(=O)c2ccc(NC(=O)COc3c(C)cc(Br)cc3C)cc2)no1`, the figure is 110%.

In the case of `CCC(=O)C1=C(c2ccc(F)cc2)N(C(=O)CC)n2cnnc2S1`, the survival was 128%. With `C=CCc1cccc2cc(C(=O)Nc3cccc(Cl)c3)c(=O)oc12` the figure was 79%; with `CCOc1cc(C2C(C(=O)OC)=C(C)NC3=C2C(=O)c2ccccc23)cc(Cl)c1O` (stereo not drawn), 29% (active); with `COc1ccc(-c2cc(C(=O)Oc3cccc(C)c3)c3cc(C)ccc3n2)cc1`, 13% (active). With `Cc1ccc(NC(=O)c2c(NC(=O)C(F)(F)F)sc3c2CCCCC3)cc1` the figure was -5% (active). With `Fc1ccc(-c2cn3cc(Cc4ccc(Cl)cc4)sc3n2)cc1` the figure was 55%. With `CC(=O)c1cc2c(cc1N/C(=N/S(=O)(=O)c1ccc(Cl)cc1)c1ccc(F)cc1)OCO2`, the survival was 99%. As for `CCCc1cc(=O)oc2cc(C)c3c(-c4ccccc4)c(C)oc3c12`, the figure is -10% (active); as for `Cc1c(C(=O)N(Cc2ccc(N(C)C)cc2)CC2CCCO2)oc2ccccc12` (stereo not drawn), 61%; as for `COc1cccc(C(=O)c2sc(Nc3ccc(F)c(Cl)c3)nc2N)c1`, 55%. With `COc1ccc(Nc2cc(C)nc(-n3nc(C)cc3C)n2)cc1Cl` the figure was 81%; with `O=C(NCCCN1CCN(c2ccccc2)CC1)c1sc2ncccc2c1-n1cccc1`, 91%. With `CCOc1ccc(-n2cc(-c3ccccc3)c3c(NC4CCCC4)ncnc32)cc1` the figure was 104%.

In the case of `CCOC(=O)c1c(C)n(-c2ccccc2)c2ccc(OC(=O)c3ccccc3NC(=O)C(C)C)cc12`, the survival is 47% (active). On to `Cn1nc(-c2ccccc2F)c2cc(C(=O)NCCc3ccc(Cl)cc3)sc21`, for which the survival was 76%.

For the compound `O=C(N=Nc1c(O)[nH]c2ccccc12)C1C2CCCCC21` (stereo not drawn), the survival was 95%. As for `Cc1cccc(N2CCN(C(c3ccc(F)cc3)c3nnc(-c4ccccc4)o3)CC2)c1C` (stereo not drawn), the figure is 39% (active).

As to `Cc1ccccc1OCC(=O)Nc1nnc(S(=O)(=O)N2CCCC2)s1`, the survival was 42% (active).

With `COc1ccc(Nc2ncc(C(=O)N3CCN(c4ccc(OC)cc4)CC3)c3ccccc23)cc1`, the survival was 74%. With `Cn1c(=O)c2c(-c3ccccc3Cl)n(Cc3ccc(Cl)cc3)cc2n(C)c1=O` the figure was 60%; with `Cc1ccc(CSc2ncc(Cl)c(C(=O)Nc3nc4ccc(C)cc4s3)n2)cc1`, 53%.

Turning to `Cc1nn(C)c2c1c(C(F)(F)F)cc(=O)n2CC(=O)NCc1ccccc1Cl`, the survival is 80%.

For `Cc1ccccc1CNCc1c(C(=O)O)c(C)n(Cc2ccc(F)cc2Cl)c1C`, the survival is 59%. As for `COc1ccc(CNC(=O)c2cc3c(=O)n4cccc(C)c4nc3s2)cc1`, the figure is 68%; as for `CCOc1cc(C(=O)Nc2ccc(-c3nc4cc(C)ccc4o3)cc2)cc(OCC)c1OCC`, 27% (active); as for `CCc1ccc(NC(=O)COC(=O)CCCC2=NS(=O)(=O)c3ccccc3N2)cc1`, 109%.

Take `COc1ccc(C(=O)NCCSc2ccccn2)cc1`: the survival was 78%.

Regarding `Cn1cc(-c2cc3n(n2)CCC(=O)N3CCCC(=O)NCc2ccc(Cl)cc2)c2ccccc21`, the survival is 122%. With `COc1ccc(CNC(=O)c2cc3c(=O)n(Cc4cccs4)ccc3nc2C)cc1` the figure was 37% (active); with `CN(c1ccccc1)S(=O)(=O)c1nnc(NC(=O)C2CCCCC2)s1`, 65%; with `CC(C(=O)c1ccccc1)C1(O)C(=O)Nc2ccccc21` (stereo not drawn), 94%.
